The source made the active and inactive calls. The calls were made as follows: active = hit-call score of the fitted dose curve at least 0.9, where 1 is the maximum; inactive = score below 0.9.

A short description of the assay: ATG_PBREM_CIS: Attagene CIS-FACTORIAL HepG2 Assay for human Phenobarbital-responsive Enhancer Module (PBREM) (AID 2282955). The settings on record: HepG2 PBREM cis-reporter, Attagene multiplexed transcription; actives raise or lower the signal. On the procedure:
ATG_CIS is a cell-based, multiplexed-readout assay that uses HepG2, a human liver cell line, with measurements taken at 24 hours after chemical dosing in a 24-well plate.ATG_PBREM_CIS is one of 52 assay component(s) measured or calculated from the ATG_CIS assay. It is designed to make measurements of mRNA induction, a form of inducible reporter, as detected with fluorescence intensity signals by Reverse transcription polymerase chain reaction (RT-PCR) and Capillary electrophoresis technology.Data from the assay component ATG_PBREM_CIS was analyzed into 1 assay endpoint. This assay endpoint, ATG_PBREM_CIS, was analyzed with bidirectional fitting relative to DMSO as the negative control and baseline of activity. Using a type of inducible reporter, measures of mRNA for gain or loss-of-signal activity can be used to understand the reporter gene at the transcription factor-level as they relate to the gene NR1I3. Furthermore, this assay endpoint can be referred to as a primary readout, because this assay has produced multiple assay endpoints where this one serves a reporter gene function. To generalize the intended target to other relatable targets, this assay endpoint is annotated to the nuclear receptor intended target family, where the subfamily is non-steroidal.
Human liver HepG2 cells are transiently transfected with multiple reporter transcription units (MRTUs) in 6-well plates using FuGene 6 reagent (Roche; 3 ml FuGene/1 mg DNA). The MRTU constructs are regulated by a cis-regulating element (promoter). […] A major difference between the CIS and TRANS system is that in CIS activities of endogenous TFs are measured, whereas the TRANS assay evaluates changes in activities of exogenous, chimeric NR-Gal4 proteins. […] At the end of 24 hour incubation, total RNA was isolated using TriZol reagent (Invitrogen). The isolated RNA is then reverse-transcribed using oligo(dT) primer and Mo-MLV reverse transcriptase (Invitrogen) with DNAse I (Ambion) treatment for 30 min. The one-tenth of the produced cDNA was amplified by PCR using Taq DNA polymerase (Invitrogen) and two reporter sequence-specific primers. The PCR products were fluorescently labeled by primer extension with 6-arboxyfluorescein (6-FAM) 5'-labeled reporter sequence-specific primer (2 min at 95 C, 20 s at 68 C and 10 min at 72 C) and these products were digested with 5U of HpaI (New England Biolabs) for 2h at 37 C. The fragments were purified using Qiaquick PCR columns (Qiagen), analyzed on an ABI 3130xL genetic analyzer (Applied Biosystems) with peak positions identified by using a set of X-rhodamine (ROX)-labeled MapMarker1000 molecular weight standards (BioVentures). The raw capillary electrophoresis data was processed using Attagraph software (Attagene).
Turning to `C[C@H](CCC(=O)O)[C@H]1CC[C@H]2[C@@H]3CC[C@@H]4C[C@H](O)CC[C@]4(C)[C@H]3CC[C@]12C`, the result was inactive. For the compound `CC12CCC(C1)C(C)(C)C2O` (stereo not given), the outcome was inactive. Still for that read-out and setting: the result for `NC(=O)c1cnccn1` reads “inactive”; that for `CCC(C)C1CCCCC1=O` (stereo not given), “inactive”; that for `CC(C)CCOC(=O)CC(C)C`, “inactive”. Same read-out and setting: under `CCC(=O)OC(C)(C)C1CC=C(C)CC1` (stereo not given) stands “inactive”; under `c1ccc2c(c1)-c1ccc3ccc4cccc5cc-2c1c3c45`, “inactive”. Turning to `COc1ccccc1O`, the outcome was inactive. The same measure, in the same setting: under `CCC(C)(C)C1CCC(OC)CC1` (stereo not given) stands “inactive”. Regarding `CCCc1ccc(N)cc1`, the outcome was inactive. Consider `CC(=O)Nc1cc(S(=O)(=O)O)cc2cc(S(=O)(=O)O)c(N=Nc3ccccc3)c(O)c12`, for which the result was inactive. The same measure, in the same setting: under `CC(O)CNCC(C)O` (stereo not given) stands “inactive”; under `CCNC(=S)NCC`, “inactive”. For the compound `CC(=O)OCC=C(C)CCC=C(C)CCC=C(C)C`, the AC50 is 175 µM (active).

Turning to `C1COCO1`, the result was inactive.

In the case of `CCOC(=O)CC1(C)OCC(C)O1` (stereo not given), the result was inactive. Take `CCc1cccc(O)c1`: the result was inactive. As for `Cc1cc(O)c(C)c(C)c1O`, the outcome was inactive. As for `CC1=CCC(C(C)C)=CC1`, the outcome was inactive. On to `CC1=C(C=O)C(C)(C)CCC1`, for which the result was inactive. Still for that read-out and setting: the result for `C=C(C)C(=O)OCCOCCOC(=O)C(=C)C` reads “inactive”. `CCCCCC(=O)O[C@]1(C(C)=O)CC[C@H]2[C@@H]3CCC4=CC(=O)CC[C@]4(C)[C@H]3CC[C@@]21C`: the result was inactive. Still for that read-out and setting: the result for `c1coc(CNc2ncnc3nc[nH]c23)c1` reads “inactive”; that for `CCC(=O)OCC=Cc1ccccc1`, “inactive”. Take `Cc1ccc(C(C)(C)O)cc1`: the outcome was inactive. On to `Cc1cccc(C)c1`, for which the result was inactive. For `CC(C)N(c1ccccc1)C(C)C`, the result was inactive.

For the compound `C[N+](C)(C)CCO`, the outcome was inactive. Still for that read-out and setting: under `Cc1ccccc1S` stands “inactive”; under `CCCC[N+](C)(CCCC)CCCC`, “inactive”. Same read-out and setting: the result for `COc1cc(OC)c2ccc(=O)oc2c1` reads “inactive”. Same read-out and setting: under `CC/C=C\CCOC(C)OCC` (stereo not given) stands “inactive”; under `CCOC(=O)C=Cc1ccccc1`, “inactive”; under `N=C1N=C(N)c2ccccc21`, “inactive”.

Consider `CCCCCCCCCO`, for which the outcome was inactive. For the compound `N#CCCNCCC#N`, the outcome was inactive. On to `CCCCCCCCCCOC(=O)c1ccccc1C(=O)OCCCCCCCC`, for which the outcome was inactive. Still for that read-out and setting: under `CNC(=C[N+](=O)[O-])NCCSCc1ccc(CN(C)C)o1` stands “inactive”; under `NC(=O)NC(N)=O`, “inactive”; under `Brc1cc(Br)cc(Br)c1`, “inactive”.

These data come from PubChem BioAssay (EPA / NIEHS).
